# Results filed as inconclusive are left out. A number with no mark means an inactive call. The source made the active and inactive calls. Calls come from the whole dose curve; as a rule, active = well fitted cell-killing curve with a large enough effect in the repeat runs; inconclusive = weak or mixed curves, or effect the other way; inactive = flat fitted curve, though single readings scatter.
# Test: cAMP Responsive Elements (CRE) small molecule antagonists, cell-based qHTS assay: qHTS cell viability counter screen (AID 2060913); note: nearly all actives have a fitted effect of over 40% in size
# Settings: CRE-bla HEK293T viability, CellTiter-Glo luminescence, 5 h; series mostly up to 92.4 µM; viability change, negative = cytotoxic: at the top concentration
# Procedure, shortened: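 Cytotoxicity read in the same wells as the CRE-bla HEK293T antagonist assay: after 3 h compound with 0.25 uM NKH477 final and 2 h beta-lactamase substrate, CellTiter-Glo luminescence measured.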
# % is set by controls: 0 for no effect and ±100 for the full control effect.
SMILES,"viability change, negative = cytotoxic",Potency
CCN1CCCC1CN (stereo unspecified),3.6% [at 42.5 µM],
O=CCc1ccccc1,,inactive
CCn1cc(C(=O)O)c(=O)c2cc3c(cc21)OCO3,,inactive
CC(C)O.CC(C)O.CCOC(=O)/C=C(\C)O.CCOC(=O)/C=C(\C)O.[Ti],7.89%,
CC(C)(Oc1ccc(Cl)cc1)C(=O)OCCCOC(=O)C(C)(C)Oc1ccc(Cl)cc1,-5.25% [at 42.5 µM],
CN(C)CCCN1c2ccccc2CCc2ccccc21,,inactive
[Cl][In]([Cl])[Cl],,inactive
CC(C)S,-1.26%,
C=CC(=O)OCCCCCCCC(C)C,,inactive
OCc1cccnc1,,inactive
CCCC1O[C@@H]2C[C@H]3[C@@H]4CCC5=CC(=O)C=C[C@]5(C)[C@H]4[C@@H](O)C[C@]3(C)[C@]2(C(=O)CO)O1 (stereo partly specified),,inactive

# Test: cAMP Responsive Elements (CRE) small molecule agonists, cell-based qHTS assay: qHTS cell viability counter screen (AID 2060914);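 note: viability read after 3 h of compound exposure; nearly all actives have a fitted effect of over 50% in size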
# Settings: CRE-bla HEK293T viability, CellTiter-Glo luminescence, 5 h; series mostly up to 92.4 µM; activity change, negative = cytotoxicity: at the top concentration
# Procedure, shortened: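 CRE-bla HEK293T cells in 10% dialyzed FBS medium were exposed to compounds for 3 h at 37C after 18 h plating. CellTiter-Glo was then added in the same wells, and luminescence was read after 30 min at room temperature.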
SMILES,"activity change, negative = cytotoxicity",Potency
COc1cc2c(Nc3ccc(Br)cc3F)ncnc2cc1OCC1CCN(C)CC1,1.06% [at 42.5 µM],
OCCC(O)CO (stereo unspecified),0.579%,
Cc1cc(O)c(Cl)c(C)c1Cl,-1.61%,
CCCCNC(=O)NS(=O)(=O)c1ccc(C)cc1,,inactive
CCOC=C(C(=O)OCC)C(=O)OCC,1.72%,
C=C(C)C(=O)OCCOc1ccccc1,16.2%,
CC(C)(Sc1cc(C(C)(C)C)c(O)c(C(C)(C)C)c1)Sc1cc(C(C)(C)C)c(O)c(C(C)(C)C)c1,-0.636% [at 42.5 µM],
CCCCCCCCCCCCCCC,-2.9%,
O=C(CS)Nc1ccccc1,0.772% [at 42.5 µM],
CCCCCC(=O)OCC,1.47%,
COc1ccc(OC)cc1,,inactive
c1ccc(CC2=NCCN2)cc1,1.43% [at 42.5 µM],
Oc1ccc2c(c1)OCO2,-5.67%,
CCC1(C)CC(=O)NC1=O (stereo unspecified),-2.61% [at 42.5 µM],
NC(CCC(=O)O)C(=O)O (stereo unspecified),-10.2%,
O=C1OC(=O)c2cc(-c3ccc4c(c3)C(=O)OC4=O)ccc21,-9.49%,
Cc1ccccc1S(=O)(=O)O,-4.19%,
CC(C(=O)O)c1ccc(/C=C2\CCCCC2=O)cc1 (stereo unspecified),13.5% [at 42.5 µM],
Cc1cccc(C)c1O,,inactive
Oc1cc2ccccc2cc1O,-10.4%,

SMILES,"activity change, negative = cytotoxicity",Potency
C=C(C)OC(C)=O,,inactive
BrCCCCCBr,-3.12%,
Cc1ccccc1Br,0.401%,
c1ccc(CSCc2ccccc2)cc1,-14.3%,
CNC(=O)Oc1ccc2c(c1)[C@]1(C)CCN(C)[C@@H]1N2C,,inactive
C[Si](C)O[Si](C)C,-13.9%,
CCO/C([O-])=N/c1c[n+](N2CCOCC2)no1,0.171% [at 42.5 µM],
COC(=O)c1sccc1S(N)(=O)=O,1.84%,
CCCCC(O)/C=C(C)/C=C/C=C/C(=O)N1CCCC1=O (stereo unspecified),0.11% [at 42.5 µM],
CCN1CCCC1CN (stereo unspecified),-2.77% [at 42.5 µM],
O=CCc1ccccc1,,inactive
CCn1cc(C(=O)O)c(=O)c2cc3c(cc21)OCO3,-16.8%,
CC(C)O.CC(C)O.CCOC(=O)/C=C(\C)O.CCOC(=O)/C=C(\C)O.[Ti],5.15%,
CC(C)(Oc1ccc(Cl)cc1)C(=O)OCCCOC(=O)C(C)(C)Oc1ccc(Cl)cc1,-6.8% [at 42.5 µM],
CN(C)CCCN1c2ccccc2CCc2ccccc21,10.2%,
[Cl][In]([Cl])[Cl],11.9%,
CC(C)S,-1.42%,
C=CC(=O)OCCCCCCCC(C)C,,inactive
OCc1cccnc1,,inactive
CCCC1O[C@@H]2C[C@H]3[C@@H]4CCC5=CC(=O)C=C[C@]5(C)[C@H]4[C@@H](O)C[C@]3(C)[C@]2(C(=O)CO)O1 (stereo partly specified),,inactive

# From PubChem BioAssay (Tox21)
